From PubChem BioAssay (EPA / NIEHS) come the findings set out here.

Results filed as inconclusive are left out. The source made the active and inactive calls. Rule for the calls: active = hit-call score of the fitted dose curve at least 0.9, where 1 is the maximum; inconclusive = response in the unintended direction; inactive = score below 0.9.

The target of assay [1] is human Serotonin, 5-Hydroxytryptamine Receptor 6 (5HT6), HTR6 (gene 3362) (UniProt P50406). The assay can be described thus: NVS_GPCR_h5HT6: NovaScreen (NVS) G Protein-Coupled Receptor Assay for human Serotonin, 5-Hydroxytryptamine Receptor 6 (5HT6) (AID 2283253). Put shortly:
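Filter scintillation counting of radioligand displacement from HEK293-expressed 5HT6, 1 hour post-dose, with loss of signal relative to DMSO. Single 25 uM duplicates first, with concentration series for confirmation.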

Assay [2] deals with human Adrenergic, Beta 1 Receptor (Adrb1), ADRB1 (gene 153) (UniProt P08588). Nature of the assay: NVS_GPCR_hAdrb1: NovaScreen (NVS) G Protein-Coupled Receptor Assay for human Adrenergic, Beta 1 Receptor (Adrb1) (AID 2283258). On the procedure: (§1) NVS_GPCR_hAdrb1 is a biochemical, single-readout assay that uses extracted gene-proteins from Human neuroepithelioma cells in a cell-free assay. Measurements were taken 2 hours after chemical dosing in a 96-well plate.NVS_GPCR_hAdrb1 is one of one assay component(s) measured or calculated from the NVS_GPCR_hAdrb1 assay. It is designed to make measurements of radioligand binding, a form of binding reporter, as detected with scintillation counting signals by Filter-based radiodetection technology.Data from the assay component NVS_GPCR_hAdrb1 was analyzed into 1 assay endpoint. This assay endpoint, NVS_GPCR_hAdrb1, was analyzed in the positive analysis fitting direction relative to DMSO as the negative control and baseline of activity. Using a type of binding reporter, loss-of-signal activity can be used to understand changes in the binding as they relate to the gene ADRB1. Furthermore, this assay endpoint can be referred to as a primary readout, because the performed assay has only produced 1 assay endpoint. To generalize the intended target to other relatable targets, this assay endpoint is annotated to the gpcr intended target family, where the subfamily is rhodopsin-like receptor.
(§2) Binding assays used specific radioligands (tritiated, iodinated) with non-radioactive competitive displacement ligands in agonist or antagonist protocols (as indicated) and various reference compounds and inhibitors to titrate specific binding to receptors and transporters. Most enzyme assays (CYPs, kinases, phosphatases, proteases, HDACs) used recombinant protein and specific substrates (fluorescence mostly, some colorimetric and radioactive) and inhibitors, followed by a biochemical separation of substrate and product. All assays for the biochemical HTS were initially run in duplicate at a single concentration (10 uM for CYP450 assays and 25 uM for all others). […] Each assay was run with positive and negative controls, and concurrent controls on every plate. The follow-up (secondary) screen tested active chemical-pairs in concentration series, as well as a few additional assays not tested in the primary screen, some selected negative inactives, and several cases re-run in the concentration series for confirmatory purposes.

The target of assay [3] is human Adenosine A2a Receptor (AdoRA2a), ADORA2A (gene 135) (UniProt P29274). Nature of the assay: NVS_GPCR_hAdoRA2a: NovaScreen (NVS) G Protein-Coupled Receptor Assay for human Adenosine A2a Receptor (AdoRA2a) (AID 2283256). On the procedure: as §1, with “NVS_GPCR_hAdoRA2a” for “NVS_GPCR_hAdrb1”, “HEK293” for “Human neuroepithelioma cells”, “1.5” for “2”, “plate.NVS_GPCR_hAdoRA2a” for “plate.NVS_GPCR_hAdrb1”, “NVS_GPCR_hAdoRA2a,” for “NVS_GPCR_hAdrb1,”, “ADORA2A.” for “ADRB1.”
as §2

The target of assay [4] is guinea pig Opioid, Kappa 1 Receptor (OpiateK), OPRK1 (gene 100135587) (UniProt P41144). The assay can be described thus: NVS_GPCR_gOpiateK: NovaScreen (NVS) G Protein-Coupled Receptor Assay for guinea pig Opioid, Kappa 1 Receptor (OpiateK) (AID 2283252).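 Note: active means reduced radioligand binding relative to DMSO.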 Put shortly: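 Radioligand binding to kappa opioid receptor in guinea pig cerebellar membranes, read by filtration and scintillation at 2 h. Compounds first tested in duplicate at 25 uM, then actives in concentration series; signal loss fitted against DMSO.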

Assay [5] addresses human Adenosine A1 Receptor (AdoRA1), ADORA1 (gene 134) (UniProt P30542). Nature of the assay: NVS_GPCR_hAdoRA1: NovaScreen (NVS) G Protein-Coupled Receptor Assay for human Adenosine A1 Receptor (AdoRA1) (AID 2283254). The essentials: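 Membranes from human cortical tissue were incubated with radioligand and test chemical for 1 hour, then filtered and counted. Activity was taken as signal loss relative to DMSO, screened at 25 uM in duplicate before concentration-response follow-up.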

Assay [6] addresses Beta-2 adrenergic receptor (Homo sapiens) (UniProt P07550). Nature of the assay: NVS_GPCR_hAdrb2: NovaScreen (NVS) G Protein-Coupled Receptor Assay for human Adrenergic, Beta 2 Receptor (Adrb2) (AID 2283261). The essentials:
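Compounds screened in duplicate at 25 uM, then actives in concentration series. Human beta-2 receptor from CHO material, cell-free; radioligand displacement after 1 h measured by filtration and scintillation against DMSO baseline.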

Assay [7] has as its target human Serotonin, 5-Hydroxytryptamine Receptor 7 (5HT7), HTR7 (gene 3363) (UniProt P34969). Nature of the assay: NVS_GPCR_h5HT7: NovaScreen (NVS) G Protein-Coupled Receptor Assay for human Serotonin, 5-Hydroxytryptamine Receptor 7 (5HT7) (AID 2283255).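 Note: hits reduce specific radioligand binding relative to DMSO.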 The essentials: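 Filter-bound radioactivity counted after 1 h, with loss of specific radioligand binding fitted against DMSO. Membrane protein came from CHO cells expressing human 5HT7. Chemicals were tested first at 25 uM in duplicate, then in concentration series if active.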

In assay [8] the target is human Adrenergic, Alpha 2A Receptor (Adra2A), ADRA2A (gene 150) (UniProt P08913). Nature of the assay: NVS_GPCR_hAdra2A: NovaScreen (NVS) G Protein-Coupled Receptor Assay for human Adrenergic, Alpha 2A Receptor (Adra2A) (AID 2283257). The essentials:
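Displacement of a specific radioligand from HT29 membrane protein was counted by filter scintillation after 1 h. Compounds were screened in duplicate at 25 uM, and actives were retested in concentration series. Fitting was positive-direction against DMSO.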

The target in assay [9] is human Adrenergic, Alpha 2c Receptor (Adra2C), ADRA2C (gene 152) (UniProt P18825). Nature of the assay: NVS_GPCR_hAdra2C: NovaScreen (NVS) G Protein-Coupled Receptor Assay for human Adrenergic, Alpha 2c Receptor (Adra2C) (AID 2283259). On the procedure:
as §1, with “NVS_GPCR_hAdra2C” for “NVS_GPCR_hAdrb1”, “SF9” for “Human neuroepithelioma cells”, “1 hour” for “2 hours”, “plate.NVS_GPCR_hAdra2C” for “plate.NVS_GPCR_hAdrb1”, “NVS_GPCR_hAdra2C,” for “NVS_GPCR_hAdrb1,”, “ADRA2C.” for “ADRB1.”
as §2, with “The follow-up (secondary) screen tested active chemical-pairs in concentration series, as well as a few additional assays not tested in the primary screen, some selected negative inactives, and several cases re-run in the concentration series for confirmatory purposes.” left out

For assay [10], the target named is human Adrenergic, Beta 3 Receptor (Adrb3), ADRB3 (gene 155) (UniProt P13945). Nature of the assay: NVS_GPCR_hAdrb3: NovaScreen (NVS) G Protein-Coupled Receptor Assay for human Adrenergic, Beta 3 Receptor (Adrb3) (AID 2283262). Put shortly:
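A cell-free filter binding assay read by scintillation counting, with displacement of a specific radioligand measured after 1 hour. The receptor source was SK-N-MC extracts (cells pretreated with isoproterenol and 8-bromo-cAMP). Compounds were first tested at 25 uM in duplicate and then in concentration series.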

Sequence of human Serotonin, 5-Hydroxytryptamine Receptor 6 (5HT6), HTR6 (gene 3362) (P50406 whole entry, looked up): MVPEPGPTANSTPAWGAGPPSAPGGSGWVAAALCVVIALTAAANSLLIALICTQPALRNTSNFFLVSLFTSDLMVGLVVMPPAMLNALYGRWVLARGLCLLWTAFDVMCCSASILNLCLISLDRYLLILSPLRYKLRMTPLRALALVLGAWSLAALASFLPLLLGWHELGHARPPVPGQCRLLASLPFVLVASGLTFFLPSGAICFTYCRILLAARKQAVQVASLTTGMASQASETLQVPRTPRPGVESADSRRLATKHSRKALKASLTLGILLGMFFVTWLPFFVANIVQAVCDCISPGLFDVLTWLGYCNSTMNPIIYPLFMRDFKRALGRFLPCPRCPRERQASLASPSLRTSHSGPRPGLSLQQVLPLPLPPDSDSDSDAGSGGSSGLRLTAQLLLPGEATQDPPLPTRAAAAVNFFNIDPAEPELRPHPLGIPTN
Sequence of human Adrenergic, Alpha 2A Receptor (Adra2A), ADRA2A (gene 150) (P08913 whole entry, looked up): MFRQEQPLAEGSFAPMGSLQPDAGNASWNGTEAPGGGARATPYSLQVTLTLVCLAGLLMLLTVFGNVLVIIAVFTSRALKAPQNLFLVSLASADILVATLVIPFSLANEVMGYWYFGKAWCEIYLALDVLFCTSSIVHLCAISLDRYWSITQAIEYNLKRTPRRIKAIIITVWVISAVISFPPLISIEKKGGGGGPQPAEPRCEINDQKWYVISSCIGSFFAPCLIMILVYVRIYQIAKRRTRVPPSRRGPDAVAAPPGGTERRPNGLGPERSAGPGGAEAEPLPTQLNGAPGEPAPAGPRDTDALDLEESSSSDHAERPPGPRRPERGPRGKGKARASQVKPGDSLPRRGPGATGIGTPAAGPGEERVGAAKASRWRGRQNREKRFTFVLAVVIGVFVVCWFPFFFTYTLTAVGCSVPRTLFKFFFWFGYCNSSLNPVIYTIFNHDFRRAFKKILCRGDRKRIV
Sequence of guinea pig Opioid, Kappa 1 Receptor (OpiateK), OPRK1 (gene 100135587) (P41144 whole entry, looked up): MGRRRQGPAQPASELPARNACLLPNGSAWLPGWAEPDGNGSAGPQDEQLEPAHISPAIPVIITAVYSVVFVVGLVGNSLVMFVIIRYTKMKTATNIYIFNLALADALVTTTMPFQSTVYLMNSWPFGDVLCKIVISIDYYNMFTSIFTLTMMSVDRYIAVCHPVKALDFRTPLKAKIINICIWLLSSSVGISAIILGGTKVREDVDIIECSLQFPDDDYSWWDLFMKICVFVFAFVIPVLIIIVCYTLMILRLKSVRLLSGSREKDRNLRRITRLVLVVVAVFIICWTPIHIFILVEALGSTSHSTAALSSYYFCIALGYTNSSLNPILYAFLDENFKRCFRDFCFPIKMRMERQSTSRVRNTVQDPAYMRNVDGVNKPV
Sequence of human Adrenergic, Alpha 2c Receptor (Adra2C), ADRA2C (gene 152) (P18825 whole entry, looked up): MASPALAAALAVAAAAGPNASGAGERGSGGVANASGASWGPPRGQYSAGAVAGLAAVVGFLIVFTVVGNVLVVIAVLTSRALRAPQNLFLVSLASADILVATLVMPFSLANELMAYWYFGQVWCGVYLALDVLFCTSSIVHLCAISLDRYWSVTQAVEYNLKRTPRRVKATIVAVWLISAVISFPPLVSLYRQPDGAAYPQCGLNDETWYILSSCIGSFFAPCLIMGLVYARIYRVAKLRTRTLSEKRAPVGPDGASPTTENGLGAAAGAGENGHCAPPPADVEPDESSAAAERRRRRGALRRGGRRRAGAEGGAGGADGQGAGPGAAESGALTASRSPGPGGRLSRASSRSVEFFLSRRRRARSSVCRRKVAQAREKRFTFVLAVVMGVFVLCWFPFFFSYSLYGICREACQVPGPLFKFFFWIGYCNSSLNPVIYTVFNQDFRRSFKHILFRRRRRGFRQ
Sequence of human Adrenergic, Beta 1 Receptor (Adrb1), ADRB1 (gene 153) (P08588 whole entry, looked up): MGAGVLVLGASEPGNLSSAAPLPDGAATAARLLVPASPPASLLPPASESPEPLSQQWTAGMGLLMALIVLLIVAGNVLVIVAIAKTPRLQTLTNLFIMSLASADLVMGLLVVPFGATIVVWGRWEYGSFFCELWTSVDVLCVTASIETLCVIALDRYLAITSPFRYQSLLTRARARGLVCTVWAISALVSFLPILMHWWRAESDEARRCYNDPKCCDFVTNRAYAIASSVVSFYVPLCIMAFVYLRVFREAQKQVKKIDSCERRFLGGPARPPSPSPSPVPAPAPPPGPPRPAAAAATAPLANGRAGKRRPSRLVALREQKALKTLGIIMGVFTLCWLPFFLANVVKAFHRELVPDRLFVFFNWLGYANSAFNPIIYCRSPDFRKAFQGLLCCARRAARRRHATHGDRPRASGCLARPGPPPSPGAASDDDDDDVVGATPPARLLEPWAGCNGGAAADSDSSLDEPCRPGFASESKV
Sequence of human Adenosine A1 Receptor (AdoRA1), ADORA1 (gene 134) (P30542 whole entry, looked up): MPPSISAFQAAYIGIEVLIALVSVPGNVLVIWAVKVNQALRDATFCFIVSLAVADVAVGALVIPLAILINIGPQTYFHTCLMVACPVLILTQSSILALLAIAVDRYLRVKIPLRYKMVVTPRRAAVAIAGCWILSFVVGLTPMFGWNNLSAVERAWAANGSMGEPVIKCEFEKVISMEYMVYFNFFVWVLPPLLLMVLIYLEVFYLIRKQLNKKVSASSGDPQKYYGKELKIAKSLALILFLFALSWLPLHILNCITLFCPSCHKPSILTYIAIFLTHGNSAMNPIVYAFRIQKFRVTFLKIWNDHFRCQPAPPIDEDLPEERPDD
Sequence of Beta-2 adrenergic receptor (Homo sapiens) (P07550 whole entry, looked up): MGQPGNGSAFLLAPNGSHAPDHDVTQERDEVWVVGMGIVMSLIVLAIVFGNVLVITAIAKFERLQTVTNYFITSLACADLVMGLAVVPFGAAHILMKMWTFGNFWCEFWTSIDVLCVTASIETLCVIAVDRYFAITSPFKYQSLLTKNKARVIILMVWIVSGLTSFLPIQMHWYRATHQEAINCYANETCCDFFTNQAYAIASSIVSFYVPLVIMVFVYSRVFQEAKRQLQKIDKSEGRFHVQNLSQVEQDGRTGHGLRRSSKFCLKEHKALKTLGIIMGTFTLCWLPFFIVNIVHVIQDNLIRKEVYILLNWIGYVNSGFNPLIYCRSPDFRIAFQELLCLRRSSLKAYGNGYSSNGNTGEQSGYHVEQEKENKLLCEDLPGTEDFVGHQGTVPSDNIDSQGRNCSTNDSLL
Sequence of human Adrenergic, Beta 3 Receptor (Adrb3), ADRB3 (gene 155) (P13945 whole entry, looked up): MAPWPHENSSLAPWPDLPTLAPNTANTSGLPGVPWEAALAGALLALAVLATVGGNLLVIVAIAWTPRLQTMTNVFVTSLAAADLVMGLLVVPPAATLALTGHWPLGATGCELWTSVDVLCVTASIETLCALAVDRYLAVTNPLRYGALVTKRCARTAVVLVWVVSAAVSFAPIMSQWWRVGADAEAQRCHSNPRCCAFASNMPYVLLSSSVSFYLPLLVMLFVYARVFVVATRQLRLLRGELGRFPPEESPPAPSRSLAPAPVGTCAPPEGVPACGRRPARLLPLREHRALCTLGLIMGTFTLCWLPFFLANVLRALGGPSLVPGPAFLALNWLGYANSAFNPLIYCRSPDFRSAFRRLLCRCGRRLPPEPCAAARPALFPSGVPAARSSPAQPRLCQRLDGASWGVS
Sequence of human Serotonin, 5-Hydroxytryptamine Receptor 7 (5HT7), HTR7 (gene 3363) (P34969 whole entry, looked up): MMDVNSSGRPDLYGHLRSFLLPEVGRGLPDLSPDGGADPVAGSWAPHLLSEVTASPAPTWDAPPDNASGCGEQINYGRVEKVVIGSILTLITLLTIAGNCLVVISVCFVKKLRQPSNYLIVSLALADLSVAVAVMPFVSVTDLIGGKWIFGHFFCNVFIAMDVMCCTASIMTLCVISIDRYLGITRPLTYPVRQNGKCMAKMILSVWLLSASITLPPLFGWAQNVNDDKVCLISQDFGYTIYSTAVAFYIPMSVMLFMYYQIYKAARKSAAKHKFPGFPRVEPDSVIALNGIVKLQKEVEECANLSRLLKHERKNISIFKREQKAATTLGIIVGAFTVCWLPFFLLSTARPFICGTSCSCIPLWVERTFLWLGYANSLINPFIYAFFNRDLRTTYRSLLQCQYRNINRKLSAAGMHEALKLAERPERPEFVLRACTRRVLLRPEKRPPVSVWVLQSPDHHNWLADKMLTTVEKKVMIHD
Sequence of human Adenosine A2a Receptor (AdoRA2a), ADORA2A (gene 135) (P29274 whole entry, looked up): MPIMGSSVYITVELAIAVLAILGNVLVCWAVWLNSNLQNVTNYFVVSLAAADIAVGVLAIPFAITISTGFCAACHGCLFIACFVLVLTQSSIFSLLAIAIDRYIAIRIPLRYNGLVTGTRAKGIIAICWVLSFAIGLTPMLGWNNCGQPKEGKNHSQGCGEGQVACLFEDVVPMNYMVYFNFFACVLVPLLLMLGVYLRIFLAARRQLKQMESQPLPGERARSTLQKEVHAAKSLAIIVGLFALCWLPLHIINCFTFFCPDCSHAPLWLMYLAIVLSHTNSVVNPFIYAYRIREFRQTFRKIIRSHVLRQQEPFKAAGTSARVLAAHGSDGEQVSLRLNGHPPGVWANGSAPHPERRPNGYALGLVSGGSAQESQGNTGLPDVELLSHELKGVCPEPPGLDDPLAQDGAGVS

For `O=[N+]([O-])c1ccc(Oc2ccc(Cl)cc2Cl)cc1`, the result in [1] and in [2] was inactive.

On to `Nc1ccc(Cl)cc1N`, for which the concentration at half-maximal activity (AC50) in [3] was 2.4 µM (active).

For `CC(C)N(Cc1ccccc1)C(=O)C(C)(C)C`, the AC50 in assay [4] is 15.7 µM (active).

As for `Cc1cccc(N)c1N`, the AC50 was 8.22 µM (active) in [5] and 4.24 µM (active) in assay [3]. In assay [6], the outcome was inactive.

`COP(=S)(OC)SCN1C(=O)c2ccccc2C1=O`: the half-maximal activity concentration (AC50) in [5] is 13.7 µM (active).

Turning to `CCOC(=O)[C@]1(c2ccccc2)Oc2ccccc2[C@@H]1N`, the AC50 in assay [1] is 0.824 µM (active); in assay [7], 0.0948 µM (active); in [8], 6.2 µM (active); in assay [2], 1.41 µM (active); in assay [9], 0.611 µM (active); in assay [6] it was 16.8 µM (active). Besides, the AC50 in assay [10] was 4.96 µM (active).

As to `CN(C)C(=O)Nc1ccc(Cl)cc1`, the call in assay [6] was inactive.

Regarding `CCNS(=O)(=O)C(F)(F)C(F)(F)C(F)(F)C(F)(F)C(F)(F)C(F)(F)C(F)(F)C(F)(F)F`, the concentration at half-maximal activity (AC50) in assay [3] is 14.5 µM (active).

With `CCN(CC)CCO`, the outcome in [7] was inactive.

In the case of `CCCCCCCCn1sccc1=O`, the AC50 is 18.2 µM (active) in [4], 17.9 µM (active) in assay [7], 12.2 µM (active) in assay [2] and 6.02 µM (active) in assay [9]. The compound was classed as inactive in assay [8].

As for `Nc1ccc(N=Nc2ccccc2)cc1`, the outcome in assay [5] was inactive.

With `c1ccc2c(c1)-c1cccc3cccc-2c13`, in assay [6], the compound was classed as inactive.

As to `CCC[CH2][Sn]([Cl])([CH2]CCC)[CH2]CCC`, the AC50 is 14.5 µM (active) in [4]; 5.51 µM (active) in assay [1]; 25 µM (active) in assay [5]; 0.354 µM (active) in assay [7]; 6.46 µM (active) in assay [3]; 3.65 µM (active) in [8]. Moreover, the AC50 in [2] is 1.25 µM (active); in [6], 5.47 µM (active); in assay [10], 9.81 µM (active).

Turning to `CC(C)(O)c1cnn2c(-c3ccc(F)c(-c4c(F)cccc4C#N)c3)cnc2n1`, the AC50 in [3] was 0.0738 µM (active).

On to `CCCCCOC(=O)c1ccccc1C(=O)OCCCCC`, for which the compound was classed as inactive in assay [4], in assay [1] and in assay [2].

Turning to `CCCSC(=O)N(CCC)CCC`, in [4], the call was inactive.

In the case of `[Cl-].[Cl-].[Hg+2]`, the AC50 was 13.5 µM (active) in assay [4]; 1.56 µM (active) in assay [1]; 0.928 µM (active) in assay [7]; 5.19 µM (active) in assay [3]; 2.23 µM (active) in [8]; 0.303 µM (active) in assay [2]. Also, the AC50 is 0.227 µM (active) in assay [9] and 0.925 µM (active) in assay [6]. The compound was called inactive in assay [10].

For the compound `O=C(N[C@H](c1ccccc1)[C@@H]1CN2CCC1CC2)c1c(Cl)ccc(C(F)(F)F)c1Cl`, the AC50 is 0.0235 µM (active) in [4], 28.5 µM (active) in [7] and 37.5 µM (active) in assay [2]. For the same compound, the compound was classed as inactive in assay [10].

Consider `CCCCCCCCOC(=O)c1ccc(C(=O)OCCCCCCCC)c(C(=O)OCCCCCCCC)c1`, for which the call in assay [7] and in [2] was inactive.

As for `O=[N+]([O-])C(Br)(CO)CO`, in assay [4], the AC50 is 25 µM (active).

The term AC50 denotes the concentration at which the activity in the assay is half-maximal.
